The panel holds about 83,000 compounds, 20% with a hit somewhere; the sample as a whole holds those more often.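 Activity criterion: percent growth below 10, measured after cells in 96-well plates were exposed to a single compound concentration for 48 hours.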 Unmarked numbers belong to inactive results. Activity calls are given as the source filed them.
What was measured:
Experiment in all cases: NCI-60 one-dose screen, 48 h (100 = growth as untreated, 0 = no growth, -100 = all killed)
Details in all cases: 10 µM unless noted
NCI-H23 lung = system: NCI-H23 lung
NCI-H226 lung = system: NCI-H226 lung
NCI-H322M lung = system: NCI-H322M lung
HOP-62 NSCLC = system: HOP-62 NSCLC
NCI-H460 lung = system: NCI-H460 lung
HOP-92 NSCLC = system: HOP-92 NSCLC
NCI-H522 lung = system: NCI-H522 lung
A549/ATCC NSCLC = system: A549/ATCC NSCLC
786-0 renal = system: 786-0 renal
COLO 205 colon = system: COLO 205 colon
DU-145 prostate = system: DU-145 prostate
K-562 leukemia = system: K-562 leukemia
MALME-3M melanoma = system: MALME-3M melanoma
MDA-MB-231 breast = system: MDA-MB-231 breast
RXF 393 renal = system: RXF 393 renal
SF-268 CNS = system: SF-268 CNS
SF-295 CNS = system: SF-295 CNS
SF-539 CNS = system: SF-539 CNS
UACC-257 melanoma = system: UACC-257 melanoma
M14 melanoma = system: M14 melanoma

Structure (SMILES) | growth (NCI-H23 lung) | growth (NCI-H226 lung) [%] | growth (NCI-H322M lung) [%] | growth (HOP-62 NSCLC) | growth (NCI-H460 lung) | growth (HOP-92 NSCLC) [%] | growth (NCI-H522 lung) [%] | growth (A549/ATCC NSCLC) [%] | growth (786-0 renal) [%] | growth (COLO 205 colon) [%] | growth (DU-145 prostate) | growth (K-562 leukemia) | growth (MALME-3M melanoma) | growth (MDA-MB-231 breast) [%] | growth (RXF 393 renal) [%] | growth (SF-268 CNS) [%] | growth (SF-295 CNS) | growth (SF-539 CNS) | growth (UACC-257 melanoma) [%] | growth (M14 melanoma)
NC(=O)c1ccccc1OCC(=O)Nc1ccc(Cl)c(Cl)c1 | 104% | 96.3 | 96.8 | 96.8% | 100% | 88.7 | 83.1 | 114 | 109 | 105 | 114% | 91% | 100% | 96.1 | 104 | 107 | 98.9% | 85.1% | 112 | 111%
O=C1C=C(SCCO)C(=O)c2ccccc21 | -39% (active) | 95.6 | 69.6 | -46.9% (active) | 9.52% (active) | 94.3 | 21.6 | 68.1 | 70.3 | 76.3 | -96.7% (active) | -38.4% (active) | -68.1% (active) | 40.2 | 42.4 | 27.2 | -77.4% (active) | -77.1% (active) | 66.7 | -86.5% (active)
COc1ccc(-c2cc(-c3cn(-c4cccc(Cl)c4)nc3-c3ccc(OC)cc3)on2)cc1 | 95.3% | 89.9 | 86.9 | 107% | 98.6% | 104 | 74.8 | 83 | 100 | 116 | 113% | 84.7% | 127% | 80.9 | 102 | 108 | 108% | 112% | 112 | 101%
CC1SC(c2ccccc2O)N(NC(=O)CCC(=O)c2nc3ncccc3[nH]2)C1=O (stereo not given) | 86.5% | 80.7 | 93.4 | 87.8% | 103% | 79.2 | 95.5 | 96.2 | 90.3 | 110 | 102% | 109% | 94% | 103 | 96.4 | 95.7 | 96.2% | 93.1% | 99.4 | 97.6%
COc1ccc(NC(=O)c2ccc(Nc3ncnc4c3cnn4-c3cccc(F)c3)cc2)cc1 | 103% | 103 | 103 | 101% | 102% | 96.4 | 96.9 | 101 | 104 | 109 | 103% | 94.8% | 92.6% | 92 | 90.2 | 99.1 | 98.3% | 96.5% | 97.9 | 98.4%
CCN(CC)CCCNc1cc(OC)c(OC)c2cccnc12 | 7.1% (active) | 110 | 85.1 | 58.3% | 23.4% | 84.7 | 20.9 | 56.4 | 43.4 | 98.4 | 90.3% | 66.2% | 90.3% | 74.2 | 113 | 66.1 | 79.5% | 55.7% | 67 | 48%
CC1(C)CC(=O)C2=C(C1)C(c1ccc(Cl)cc1)n1ncc(C#N)c1N2 (stereo not given) | 99.6% | 94.8 | 90.9 | 104% | 106% | 99.3 | 85.7 | 101 | 98.9 | 109 | 108% | 106% | 102% | 93.6 | 107 | 103 | 101% | 87.6% | 101 | 108%
CC1(C)CC[C@]2(CO)CC[C@]3(C)[C@](O)([C@H](O)C[C@@H]4[C@@]5(C)CCCNC(C)(C)[C@@H]5CC[C@]43C)[C@@H]2C1 | 95% | 106 | 103 | 101% | 88.8% | 94 | 92.4 | 85.2 | 101 | 44.2 | 103% | 10.3% | 101% | 102 | 94.9 | 98.9 | 108% | 97.9% | 96.3 | 96.1%
